Our source for the outcome values is PubChem BioAssay AID624134 (Broad Institute, 2012).

SMILES strings stand for the structures. About 1,100 (69%) of roughly 1,600 compounds were called active. So high a share suggests a set chosen from earlier hits. A selection follows. Measured potencies and affinities stand elsewhere. Records with an inconclusive call do not appear.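 How the source made its calls: active means signal drop with fitted half-maximal concentration no higher than twice the top valid tested concentration; inconclusive means flat curve with 30 to 70% signal loss, or poor fit; inactive means the rest, including signal rises and flat curves within 30%.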

This assay in a line: HepG2 cell cytotoxicity, dose response, cytotoxicity control for Shn3 inhibitor project, CellTiter-Glo, cherry-picked (AID 624134). The following applies: HepG2 viability, CellTiter-Glo ATP luminescence, 48 h; series mostly up to 35 µM. (In ATP-based viability assays light output follows the ATP content of the culture.)
Consider `Cc1c(C(=O)N(Cc2cccc(Br)c2)C2CCS(=O)(=O)C2)oc2ccccc12` (stereo not drawn), for which the outcome was inactive.

In the case of `CC1CCN(C(=O)c2ccc(N3C(=O)C4CCC(C)CC4C3=O)cc2)CC1` (stereo not drawn), the outcome was inactive.

For `Cc1c(CCOC(=O)CC23CC4CC(CC(C4)C2)C3)sc[n+]1CC(=O)c1ccc(Br)cc1`, the molecule was called inactive.

Take `COc1ccccc1-n1cc([C@@H]2C[C@H]3CN(c4ccccc4)C(=O)[C@]34CCCN24)cn1`: the result was inactive.

As for `O=C(NNc1ccccc1)C(=O)NNS(=O)(=O)c1ccc(CCCl)cc1`, the outcome was inactive.

With `O=C(CN1C(=O)c2ccccc2S1(=O)=O)c1ccc(Cl)cc1Cl`, the outcome was inactive.

For the molecule `NC(=O)NC(CC(=O)NCCc1ccccn1)c1ccccc1Cl` (stereo not drawn), the molecule was classed as inactive.

Take `CC1(C)CC(=O)c2c(nc(SCC(=O)Nc3nsc(-c4ccccc4)n3)c(C#N)c2-c2ccccc2)C1`: the result was inactive.

For `CNS(=O)(=O)c1cccc(C(=O)OCc2cc(C(C)=O)ccc2OC)c1`, the molecule was called inactive.

For `CCN1C(=O)[C@H]2[C@@H](c3ccc(-c4ccc(OC)cc4)cc3)N3CCC[C@@]3(C(=O)OC)[C@H]2C1=O`, the molecule was classed as inactive.

As for `Cc1ccc(S(=O)(=O)CCC(=O)OCC(=O)Nc2cc(S(=O)(=O)N3CCOCC3)ccc2C)cc1`, the call was inactive.

In the case of `CNC(=O)c1nnsc1S(=O)c1ccc(Cl)cc1` (stereo not drawn), the call was inactive.

For `COCCn1c(SCC(=O)/C=C2\N(C)c3ccccc3C2(C)C)nnc1-c1ccncc1`, the molecule was called inactive.

On to `O=C1NCCOC(=O)[C@@H](Cc2ccc(F)cc2)CC/C=C/C[C@@H]1CC(=O)N(CCO)Cc1ccccc1`, for which the call was inactive.

Take `COc1c(CC=C(C)C)cc(C2CC(=O)c3c(O)cc(O)cc3O2)cc1CC=C(C)C` (stereo not drawn): the call was inactive.

`Cc1cc(=O)oc2c3c(cc(OCC(=O)Nc4ccc(CCO)cc4)c12)OC(C)(C)CC3`: the result was inactive.

Take `O=C(Nc1cc(F)ccc1F)N1CCN(c2ccnc3cc(Cl)ccc23)CC1`: the molecule was classed as inactive.

As for `COc1ccccc1-n1ccnc(SCC(=O)NCc2ccccc2Cl)c1=O`, the call was inactive.

Turning to `Cc1ccc(S(=O)(=O)NCCc2cc3ccc(C)cc3[nH]c2=O)cc1`, the outcome was inactive.

For `CC[C@H](C)C(=O)O[C@H]1C[C@@H](C)C=C2C=C[C@H](C)[C@H](CC[C@@H]3C[C@@H](O)CC(=O)O3)[C@H]21`, the molecule was classed as inactive.

Regarding `COc1ccc(S(=O)(=O)N2CCN(c3cc(-c4ccccc4)nc4ncnn34)CC2)cc1`, the outcome was inactive.

For the molecule `O=C(CSc1ccccn1)Nc1nonc1[N+](=O)[O-]`, the result was inactive.

Take `C=CC[C@H](CC(=O)N(CCO)Cc1ccccc1)C(=O)NC[C@H](OC(=O)[C@@H](CC=C)Cc1ccc(F)cc1)c1ccccc1`: the outcome was inactive.

For the molecule `C=CCC[C@H](Cc1ccc(F)cc1)C(=O)OC[C@H](Cc1c[nH]c2ccccc12)NC(=O)[C@H](CC=C)CC(=O)N(CCO)Cc1ccccc1`, the result was inactive.

On to `C=CCOc1nc2c(c(=O)n(C)c(=O)n2C)n1Cc1ccc(Cl)cc1Cl`, for which the molecule was called inactive.

As to `O=C(COC(=O)/C=C/c1ccc(OC(F)F)cc1)Nc1ccc2[nH]c(=O)[nH]c2c1`, the molecule was classed as inactive.

For `C[C@]12CC[C@H](O)CC1=CCC1C2CC[C@@]2(C)C1CCC21OCCO1` (stereo partly drawn), the molecule was called inactive.

As to `Cc1csc(=O)n1CC(=O)OCC(=O)c1c(N)n(C)c(=O)n(C)c1=O`, the molecule was classed as inactive.

`CS(=O)(=O)c1nc(-c2ccc(Br)cc2)cc(-c2ccccc2)c1C#N`: the outcome was inactive.

For `Cc1ccc2c(c1)c(C1=c3ccccc3=NC1=O)c(O)n2C`, the outcome was inactive.

Consider `CCCCN1CC(COCc2ccccc2)Oc2cccc(Oc3ccc(C)cc3)c2S1(=O)=O` (stereo not drawn), for which the result was inactive.

As for `COc1ccc2c(c1OC)C(=O)N1c3ccccc3C(=O)N(c3ccccc3F)C21` (stereo not drawn), the result was inactive.

Turning to `CC1CN(C(=O)CCc2cc(C(C)(C)C)c(O)c(C(C)(C)C)c2)CC(C)O1` (stereo not drawn), the result was inactive.

`CCOc1ccc(Cn2nnc(C(=O)Nc3cc(OC)cc(OC)c3)c2N)cc1`: the call was inactive.

As for `Cc1onc(-c2c(Cl)cccc2Cl)c1C(=O)N[C@@H]1C(=O)N2[C@@H]1SC(C)(C)[C@@H]2C(=O)O`, the molecule was classed as inactive.

For `Cc1onc(-c2ccccc2Cl)c1C(=O)N(C)C1CCCCC1`, the outcome was inactive.

Consider `COc1ccc(NC(=O)CCOc2cc(C)ccc2C)cc1S(=O)(=O)N1CCCCC1`, for which the call was inactive.

`COCc1c(C(=O)Nc2cccc(S(=O)(=O)N3CCCCC3)c2)oc2ccccc12`: the call was inactive.

Consider `O=C(CSc1nnc(-c2ccc(Cl)cc2Cl)n1C1CCCCC1)N1CCCC1`, for which the outcome was inactive.

With `COC(=O)c1cn(NC(=O)c2cc([N+](=O)[O-])ccc2F)c(=O)c2ccccc12`, the outcome was inactive.

On to `CCCCN1C2=NCCCN2c2cc(C)c(C)cc21`, for which the call was inactive.

For `CCN(CC)C(=O)[C@H]1C[C@H](CC(=O)NC/C=C(\C)CCC=C(C)C)C(=O)N2CCc3c([nH]c4cc(CCC(=O)N(C)C)ccc34)[C@]12C`, the result was inactive.

Consider `COCCN1Cc2cccc(C(=O)Nc3ccc4c(c3)OCCO4)c2C1=O`, for which the molecule was classed as inactive.

For the molecule `COc1cc(NC(=O)c2cc3c(Cl)nc4ccccc4c3s2)cc(OC)c1OC`, the call was inactive.

On to `Cc1ccc(CNC(=O)c2cc(-c3ccccc3C)nn2CC2CC(c3cccnc3)=NO2)cc1` (stereo not drawn), for which the molecule was called inactive.

In the case of `COc1ccc(N2C(=O)C(CC(=O)Nc3ccccc3)N(Cc3ccc(OC)c(OC)c3)C2=O)cc1` (stereo not drawn), the result was inactive.

Regarding `CCS(=O)(=O)c1ncc(Cl)c(C(=O)Nc2ccccc2OC)n1`, the call was inactive.

With `COC(=O)c1ccccc1NC(=O)c1nc(S(=O)(=O)Cc2ccccc2)ncc1Cl`, the molecule was classed as inactive.

In the case of `Cc1cccc(CS(=O)(=O)c2ncc(Cl)c(C(=O)Nc3nnc(C(C)C)s3)n2)c1`, the call was inactive.

As for `S=c1[nH]nc(COc2cccc3ccccc23)n1Cc1ccccc1`, the result was inactive.

On to `COC(=O)c1ccc(COC(=O)c2[nH]c(C)c(C(C)=O)c2C)o1`, for which the call was inactive.

Turning to `CCCc1nnc(NC(=O)c2nc(S(=O)(=O)Cc3ccc(C)cc3)ncc2Cl)s1`, the molecule was called inactive.

For `CCc1nnc(NC(=O)c2nc(S(=O)(=O)Cc3cccc(C)c3)ncc2Cl)s1`, the outcome was inactive.

Take `CN(C)S(=O)(=O)c1cccc(N=c2scc(-c3ccc4c(c3)NC(=O)CO4)n2CC2CCCO2)c1` (stereo not drawn): the molecule was classed as inactive.

In the case of `CC(C)(C)C(=O)Nc1cc(S(=O)(=O)N2CCCCC2)ccc1N1CCCCC1`, the result was inactive.

On to `Cc1ccc(-c2nc3ncccc3o2)cc1NC(=O)c1sc2ccccc2c1Cl`, for which the call was inactive.

`Cc1ccc2cc(CN(CC3CCCO3)C(=O)NC3CCCCC3)c(=O)[nH]c2c1C` (stereo not drawn): the molecule was classed as inactive.

For `Cc1ccc(C(=O)N2CCN(C)CC2)cc1S(=O)(=O)N1CCCCCC1`, the molecule was called inactive.

Take `COc1ccc(C(=O)OCC(=O)Nc2ccc3[nH]c(=O)[nH]c3c2)cc1`: the outcome was inactive.

Turning to `O=C(OCCN1C(=O)c2cccc3c(N4CCOCC4)ccc(c23)C1=O)c1ccccc1Cl`, the call was inactive.

Take `Cc1cccc(C(C)(C)C)c1OCCN1CCCC1`: the result was inactive.

For `CCOC(=O)Cc1csc(SCC(=O)c2c(N)n(CC(C)C)c(=O)n(C)c2=O)n1`, the molecule was called inactive.

As for `S=C(Nc1ccccc1)Nc1ccc(OCc2ccc(Cl)cc2Cl)cc1`, the molecule was called inactive.

As for `COc1ccc2c(c1)c(CC(=O)Nc1cc(C)ccc1C)c(C)n2C(=O)c1ccc(Cl)cc1`, the molecule was called inactive.

In the case of `CCCCN1CC(COCc2ccccc2)Oc2cccc(Oc3cc(C)c(C)c(C)c3)c2S1(=O)=O` (stereo not drawn), the molecule was called inactive.

Take `O=C(CSc1nc(C(F)(F)F)cc(=O)[nH]1)N1CCCC1`: the outcome was inactive.

For `Clc1ccc(-c2cc(-c3nnc4n3CCCCC4)c3ccccc3n2)cc1`, the outcome was inactive.

On to `Oc1c(CN2CCN(c3ccccc3)CC2)cc(Br)c2cccnc12`, for which the call was inactive.

Consider `Cc1cc(CN2CCOCC2)c(O)c(C2(C)CCCCC2)c1`, for which the call was inactive.

On to `Cc1ccnc(N/C=C(/NC(=O)c2ccccc2)C(=O)N/N=C\c2ccc(F)cc2)n1`, for which the outcome was inactive.

Regarding `CCS(=O)(=O)c1ccc2oc(SCC(=O)N3CCCCC3)nc2c1`, the molecule was called inactive.

In the case of `Oc1ccc(-c2csc(Nc3cccc4ccccc34)n2)cc1O`, the result was inactive.

Turning to `CCC(=O)c1cn(CC(=O)Nc2ccccc2Cl)c2ccccc12`, the result was inactive.

Take `O=C(Cn1cc(C(=O)c2ccco2)c2ccccc21)Nc1ccccc1F`: the call was inactive.

As for `NS(=O)(=O)c1ccc(CNC(=S)NC(=O)c2ccco2)cc1`, the molecule was called inactive.

Consider `Cc1ccc(-c2nnc(N3CCC(C)CC3)c3ccccc23)cc1C`, for which the call was inactive.

With `C[C@@H]1CN([C@H](C)CO)C(=O)c2cc(Br)cnc2O[C@H]1CN(C)C(=O)Cc1ccncc1`, the molecule was called inactive.

With `Cc1cc(C(=O)COC(=O)c2ccccc2Br)c(C)n1CC1CCCO1` (stereo not drawn), the outcome was inactive.

For the molecule `CCOC(=O)C1CCN(C(=O)c2sc3nc(C)nc(N4CCC(C)CC4)c3c2C)CC1`, the call was inactive.

For `CN(C(=O)CSc1nc(-c2cccs2)nc2ccccc12)C1CCS(=O)(=O)C1` (stereo not drawn), the molecule was called inactive.

With `CC(C)=CCC/C(C)=C/CNC(=O)C[C@H]1C[C@H](C(=O)N(C(C)C)C(C)C)[C@@]2(C)c3[nH]c4cc(CCC(=O)N(C)C)ccc4c3CCN2C1=O`, the molecule was classed as inactive.

On to `O=[N+]([O-])c1cc(S(=O)(=O)C(F)(F)F)ccc1Sc1nc2ccccc2s1`, for which the molecule was classed as inactive.

For the molecule `CS(=O)(=O)c1ccc(Sc2nc3ccccc3s2)c([N+](=O)[O-])c1`, the outcome was inactive.

Consider `N#C/C(=C(\O)Cc1ccccc1)c1nc2ccccc2[nH]1`, for which the molecule was classed as inactive.

As to `C=CCOC(=O)C1=C(C)N=C2SCCC(=O)N2C1c1cccs1` (stereo not drawn), the result was inactive.

In the case of `CC(=O)O[C@H]1CC[C@@]2(C)C(=CC[C@H]3[C@@H]4CC[C@H](C(C)=O)[C@@]4(C)CC[C@@H]32)C1`, the molecule was called inactive.

Take `C=CCNc1nc(N2CCOCC2)c(C#N)c2c1CN(C)CC2`: the molecule was called inactive.

As to `CC(=O)N1CCOc2cc(S(=O)(=O)NCc3ccc(F)cc3)c(C)cc21`, the call was inactive.

For `C[C@@H]1CN([C@H](C)CO)C(=O)CCCn2nncc2CO[C@H]1CN(C)S(=O)(=O)c1ccc2c(c1)OCCCO2`, the outcome was inactive.

On to `CCn1nnc2cc(C(=O)Nc3cc(Cl)ccc3C)ccc21`, for which the outcome was inactive.

Take `O=C(Sc1cccc2cccnc12)c1ccccc1Br`: the molecule was classed as inactive.

On to `CN(c1ccccc1)S(=O)(=O)c1cccc(NC(=O)CSc2nncs2)c1`, for which the call was inactive.

For `CCOc1ccc2nc(SC3CC(=O)N(c4ccc(C)cc4)C3=O)sc2c1` (stereo not drawn), the molecule was called inactive.
